Compounds without any hit were thinned out: in the full panel of roughly 83,000, 20% have a hit.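 Method: cells in 96-well plates; compound added at one concentration; 48 h incubation; percent growth measured; values under 10 scored active.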 Calls of active or inactive are those of the source.

For the assay, the system named is BT-549 breast. The assay is described as follows: NCI-60 one-dose screen, 48 h (100 = growth as untreated, 0 = no growth, -100 = all killed). Particulars: 10 µM unless noted.
Take `CCCCn1c(=O)c2c(nc3n2CCCN3CCc2ccc(OCC(=O)NCCN(CC)CC)cc2)n(CCCC)c1=O`: the growth is 67% (inactive).
`COc1cc2c(cc1-c1c(C)noc1C)ncc1nc(C3CCC(F)(F)CC3)n(C3CCC(OC(F)F)CC3)c12` (configuration not stated): the growth was 79.2% (inactive).
On to `CCN1CCN(c2cc(C)nc(NCc3cc(Nc4ccnc5cc(Cl)ccc45)ccc3F)n2)CC1`, for which the growth is 98.6% (inactive).
As to `CCCCc1ccc(Nc2ccc(Nc3ccc(CCCC)cc3S(=O)(=O)O)c3c2C(=O)c2ccccc2C3=O)c(S(=O)(=O)O)c1`, the growth was 94% (inactive).
With `N#Cc1c(-c2cccc(Cl)c2)cc(-c2cccc(Cl)c2)[nH]c1=O`, the growth was 52.4% (inactive).
As for `Cc1cccc(Cc2cnc(NC(=O)/C=C/c3ccco3)s2)c1`, the growth is 25.8% (inactive).
For the compound `N#CC1=C(c2ccc(Br)cc2)NC(SCC(=O)c2ccc(Br)cc2)NC1=O` (configuration not stated), the growth is 99.1% (inactive).
For `C[C@H](NC(=O)[C@@H]1CSSC[C@@H](NC(=O)c2nc3ccccc3cc2O)C(=O)NCC(=O)N1C)c1ccccc1`, the growth is 44.3% (inactive).
Then `Cc1c2c(c(C)c3c1oc1cc(O)ccc13)C(=O)N(CCN1CCCCC1)C2=O`, with 97.7% (inactive); and `CCCCCCCCCCCCCCCCCCOc1ccc(CC(=O)OCC[N+]2(C)CCCC2)cc1`, with 123% (inactive); and `COc1cccc(-c2nn(-c3ccccc3)cc2-c2ccnc(NCCCNC(=O)c3ccc(F)cc3)c2)c1`, with 29.8% (inactive).
Take `COC(=O)[C@H](CSC)N(C)C(=O)[C@@H]1CSSC[C@@H](NC(=O)c2nc3ccccc3cc2O)C(=O)NCC(=O)N1C`: the growth was 111% (inactive).
